Data on 40 compounds can be found in PubChem BioAssay.

The source made the active and inactive calls.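 Rule for the calls: active = visually confirmed hit in the image check and inhibition above 20%; inconclusive = visually confirmed hit but inhibition not above 20%; inactive = no visual hit in the image check.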

The nature of this test: inhibitors of E-selectin induction by TNFa, primary screen, imaging, HUVEC, immunofluorescence, MLSMR starter and 10KST1 sets (AID 487).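 For inhibition: signal is fraction of cell area covered by stained E-selectin grains.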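 For nuclei count: 100% = median nuclei count of all wells on the same plate.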 The conditions noted are these: HUVEC TNFalpha-induced E-selectin immunofluorescence imaging, at 2 µM; inhibition: stronger effect = higher value; nuclei count: measured here: cell number, toxicity.
What is called inhibition is the relative decrease from the control value, in per cent. For the compound `Cn1c(Cc2ccccc2)nnc1SCC(=O)N1CCOCC1`, the inhibition is -74.1% (inactive) and the nuclei count is 123%.
Taken in the same sequence, the figures for `CCOC(=O)N1CCN(C(=O)c2c(-c3ccccc3)noc2C)CC1` were -27.3% (inactive) and 106%.
Taken in the same sequence, the figures for `Cc1csc(NC(=O)CCCSc2nc3ccccc3s2)n1` were -33.8% (inactive) and 110%.
On the same counts, the results for `COc1ccc(-c2nc(C#N)c(N3CCOCC3)o2)cc1OC` are -16.3% (inactive) and 98.5%.
Turning to `COCCn1nnnc1CN1CCC(Cc2ccccc2)CC1`, the nuclei count turned out to be 96.1% and the inhibition was -71.7% (inactive).
On the same counts, the results for `c1cc2c(cc1Cn1cnnn1)OCO2` are 87.2% and 26.6% (inactive).
For the compound `O=C(OCCN1C(=O)c2ccccc2C1=O)c1ccc(S(=O)(=O)N2CCCCCC2)cc1`, the inhibition is -10.3% (inactive) and the nuclei count was 108%.
As to `CCCN(Cc1cc2cc(C)ccc2[nH]c1=O)C(=O)c1cccc(OC)c1`, the inhibition was -74% (inactive) and the nuclei count was 107%.
On the same counts, the results for `c1ccn2c(SCc3ccc4c(c3)OCCO4)nnc2c1` are -56.4% (inactive) and 117%.
Taken in the same sequence, the figures for `Cc1ccc(-n2c(Cn3cnc4ccccc43)nnc2SCC(=O)O)cc1` were -26.2% (inactive) and 110%.
On the same counts, the results for `CSc1ccc(S(=O)(=O)Nc2cccc(F)c2)cc1` are -34.7% (inactive) and 96.9%.
On to `Cc1cc(NC(=O)CCCN2C(=O)c3cccnc3C2=O)no1`, for which the inhibition is -64.2% (inactive) and the nuclei count was 79.6%.
On the same counts, the results for `C=CCn1c(SCC(=O)NCC2CCCO2)nc2scc(-c3ccco3)c2c1=O` (stereo not given) are 28.1% (inactive) and 98.7%.
Taken in the same sequence, the figures for `CCOC(=O)N1CCC(NC(=O)CCN2C(=O)COc3ccccc32)CC1` were -22.4% (inactive) and 127%.
On the same counts, the results for `Cc1cccc(Nc2nc(N)nc(CN3CCC(C(N)=O)CC3)n2)c1C` are -35% (inactive) and 123%.
Regarding `CC(NS(=O)(=O)c1ccc(F)cc1)C(c1cccs1)N1CCN(C)CC1` (stereo not given), the nuclei count came to 105% and the inhibition is -0.8% (inactive).
Taken in the same sequence, the figures for `COC(=O)c1cccc(NC(=O)Cc2coc3cc(OC)ccc23)c1` were 120% and -64.1% (inactive).
As for `C[C@@H]1C[C@H](O)c2cc(Cl)ccc2N1`, the inhibition is -39.2% (inactive) and the nuclei count was determined as 114%.
Taken in the same sequence, the figures for `Cc1cccc(C)c1OCc1nnc(SCC(=O)Nc2ccccc2F)o1` were 4% (inactive) and 109%.
Taken in the same sequence, the figures for `COc1cc2c(=O)nc3n(c2cc1OC)C(c1ccccc1)N=C(N)N3` (stereo not given) were 0.3% (inactive) and 98.2%.
With `CC(=O)N1CCN(S(=O)(=O)c2cccc(C(=O)Nc3ccc4c(c3)CCC4)c2)CC1`, the nuclei count was 111% and the inhibition was -54.2% (inactive).
Take `Cn1c(=O)c(=O)n(C)c2cc(S(=O)(=O)N3CCCCC3)ccc21`: the nuclei count stood at 87.6% and the inhibition was -3.4% (inactive).
On the same counts, the results for `O=C(COC(=O)C12CC3CC(CC(O)(C3)C1)C2)N1CCN(S(=O)(=O)c2ccc(Cl)cc2)CC1` are 97.2% and -72.7% (inactive).
On the same counts, the results for `O=S(=O)(c1ccc(S(=O)(=O)N2CCN3CCCC3C2)cc1)N1CCCC1` (stereo not given) are 85% and 34.6% (inactive).
Turning to `CC(C)CC1NC(=O)N(CC(=O)N2CCN(S(=O)(=O)c3ccc(Cl)cc3)CC2)C1=O` (stereo not given), the inhibition is -35.6% (inactive) and the nuclei count was determined as 76.3%.
In the case of `CCN(C1CCCCC1)S(=O)(=O)c1ccc(S(=O)(=O)N2CCN(CCC#N)CC2)cc1`, the nuclei count was determined as 108% and the inhibition was -28.6% (inactive).
Turning to `C=CCOc1nc2c(c(=O)n(C)c(=O)n2C)n1C`, the nuclei count came to 119% and the inhibition was 0.3% (inactive).
Taken in the same sequence, the figures for `Cn1nnnc1SCC(=O)N1CCN(c2cccc(Cl)c2)CC1` were 115% and -206% (inactive).
On to `Cn1c(=O)[nH]c(=O)c2c1ncn2CCN1CCOCC1`, for which the inhibition is -6.5% (inactive) and the nuclei count was found to be 102%.
Taken in the same sequence, the figures for `Cc1cnn(Cc2ccccc2)c1N` were 25.6% (inactive) and 100%.
Taken in the same sequence, the figures for `CCOc1ccc(-c2nc(C#N)c(NCc3ccc4c(c3)OCO4)o2)cc1` were -56.3% (inactive) and 120%.
Taken in the same sequence, the figures for `N[C@@H](Cc1ccccc1)c1nnc2sc(SCc3ccccc3)nn12` were -15.7% (inactive) and 114%.
Take `CCOC(=O)c1cc2sc(C)cc2n1C(C)C(=O)OCC` (stereo not given): the nuclei count stood at 123% and the inhibition was -48.6% (inactive).
On the same counts, the results for `CCn1nnc(NC(=O)c2ccccc2Br)n1` are 95.4% and 12.4% (inactive).
On the same counts, the results for `CCOc1cc(-c2nc3ccccn3c2NCC2CCCO2)ccc1O` (stereo not given) are 83.1% and -97% (inactive).
Taken in the same sequence, the figures for `Cc1ccc(O)c(-c2cc3ccccc3[nH]2)c1` were 109% and -37.9% (inactive).
With `CC(=O)c1c(C)[nH]c(C(=O)N2CCN(C(=O)c3ccco3)CC2)c1C`, the inhibition was -98.1% (inactive) and the nuclei count was found to be 120%.
On to `O=S(=O)(c1ccc(Oc2ccc(-c3nnco3)cc2)nc1)N1CCC(Cc2ccccc2)CC1`, for which the nuclei count was found to be 108% and the inhibition was -1% (inactive).
On the same counts, the results for `O=C(Nc1ccccc1N1CCN(c2ccc(F)cc2)CC1)c1ccccc1` are 134% and -122% (inactive).
On the same counts, the results for `Cc1cc(C)n2cc(CSc3nnnn3C)nc2n1` are 65.8% and 36.6% (inactive).
